# Active and inactive are the calls of the source. Rule for the calls: active = hit-call score of the fitted dose curve at least 0.9, where 1 is the maximum; inactive = score below 0.9.
# Molecular target: human PRAK CAMK Kinase, MAPKAPK5 (gene 8550) (UniProt Q8IW41)
# Experiment: ERF_TW_ENZ_hMAPKAPK5: Eurofins (ERF) Enzymatic Radiometric [10 uM ATP] LeadHunter Assay for human PRAK CAMK Kinase
# Protocol: ERF_TW_ENZ_hMAPKAPK5 is a biochemical, single-readout assay that uses extracted gene-proteins in a cell-free assay. Measurements were taken 0.5 hour after chemical dosing in a 96-well plate. See PRAK Human CAMK Kinase Enzymatic Radiometric Assay [10 uM ATP], Panlabs.ERF_TW_ENZ_hMAPKAPK5 is an assay component calculated from the ERF_TW_ENZ_hMAPKAPK5 assay. It is designed to measure enzyme activity using a type of enzyme reporter as detected by scintillation counting with radiometry technology.Data from the assay component ERF_TW_ENZ_hMAPKAPK5 was analyzed at the assay endpoint, ERF_TW_ENZ_hMAPKAPK5, in the positive analysis fitting direction relative to DMSO as the negative control and baseline of activity. Using a type of enzyme reporter, loss-of-signal activity can be used to understand changes in enzymatic activity as they relate to gene MAPKAPK5. To generalize the intended target to other relatable targets, this assay endpoint is annotated to the kinase intended target family, where the subfamily is serine/threonine kinase.
# Human recombinant protein kinase PRAK expressed in insect Sf21 cells is used. Test compound is preincubated with 0.44 U/ml enzyme in modified MOPS buffer pH 7.2 for 15 minutes at 37C. […] An aliquot is removed and counted to determine the amount of [32P]PRAK substrate. […]
# Chain of human PRAK CAMK Kinase, MAPKAPK5 (gene 8550) (Q8IW41 whole entry, looked up): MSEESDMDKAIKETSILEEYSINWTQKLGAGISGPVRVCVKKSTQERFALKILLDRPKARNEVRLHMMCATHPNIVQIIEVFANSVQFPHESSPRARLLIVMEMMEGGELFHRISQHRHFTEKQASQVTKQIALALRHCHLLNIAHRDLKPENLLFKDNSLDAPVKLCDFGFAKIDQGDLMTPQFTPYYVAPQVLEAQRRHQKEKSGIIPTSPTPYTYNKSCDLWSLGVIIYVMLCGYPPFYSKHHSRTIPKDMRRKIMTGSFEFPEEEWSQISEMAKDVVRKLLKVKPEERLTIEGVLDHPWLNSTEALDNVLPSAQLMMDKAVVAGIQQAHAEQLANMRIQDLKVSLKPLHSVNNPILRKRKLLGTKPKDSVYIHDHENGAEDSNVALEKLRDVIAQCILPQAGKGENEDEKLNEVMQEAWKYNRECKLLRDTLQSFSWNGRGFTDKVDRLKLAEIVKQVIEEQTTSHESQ
row,Compound,AC50
1,O=C(/C=C/c1ccc(O)cc1)CC(=O)/C=C/c1ccc(O)cc1,1.02 µM (active)

# Reference: PubChem BioAssay AID2284104 (EPA ToxCast)
